The values that follow come from PubChem BioAssay.

Values without a mark were called inactive.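 Rule for the calls: active = compounds killing one labelled cell type while sparing the other, by normalised counts and ratio limits, not self-fluorescent; inactive = the rest.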

The nature of this test: EMT-state selective cytotoxicity in co-culture – imaging, PC-3E GFP, TEM4-18 mCherry, primary screen (AID 1345086).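 Note: normalised mesenchymal count divided by normalised epithelial count so high means epithelial killing; cells exposed to compound for 72 h before imaging.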 As to conditions: PC-3E GFP / TEM4-18 mCherry co-culture, imaging cell counts; at 1 µM; actives lie on both sides; counts scaled to control wells, 1 = unselective.
As for `O=C(Nc1ccc(Cl)cc1)Nc1ccc(CO)cc1`, the red/green cell ratio (normalised) is 0.86.
To `C[C@H]1C[C@H]2C(=O)O[C@H]([C@@H](C)CCCC[C@@H](C)O)C[C@@H](O)[C@H](C)C(=O)NC(Cc3ccccc3)C(=O)N2C1` (some centres undefined) belongs 0.93; to `C[C@H]1[C@H](OC(=O)CCC(=O)O)O[C@@H]2O[C@]3(C)CC[C@H]4[C@H](C)CC[C@@H]1[C@@]24OO3`, 0.81; to `O=C(O)C(O)[C@H](O)[C@H](O)[C@H](O)[C@H](O)CO` (some centres undefined), 1.28.
To `CC1CN(c2c(F)c(N)c3c(=O)c(C(=O)O)cn(C4CC4)c3c2F)C[C@H](C)N1` (some centres undefined) belongs 0.99; to `O=C1CC[C@]23/C=C/C(=O)NCCCCNCCCNC(=O)/C=C/c4ccc(c2c4)O[C@@H]3C1`, 0.81.
The figure for `COC(=O)C[C@H]1C2(C)CC34OC5(C)O[C@]6(C7/C(=C(/OC)C(C)C)C(=O)O[C@@H](c8ccoc8)[C@]7(C)C(OC(=O)C(C)C)[C@@H](OC)[C@]6(O5)C13C)[C@H](OC)[C@@]4(OC)C2OC(C)=O` (some centres undefined) is 0.95.
`CC(C)(C)[Si](C)(C)OCC1O[C@H](Sc2ccccc2)[C@H]2NC(=O)O[C@H]2C1O` (some centres undefined): the red/green cell ratio (normalised) is 1.07.
On to `COc1c(F)c(F)cc2c(=O)c(C(=O)NO)cn(C3CC3)c12`, for which the red/green cell ratio (normalised) is 1.08.
In the case of `C[C@@H]1OC(O[C@H]2[C@H](O)[C@@H](O)[C@H](OC[C@H]3O[C@@H](OC(=O)[C@]45CCC(C)(C)CC4C4=CCC6[C@@]7(C)CC[C@H](OC8OC[C@H](O)[C@H](O)[C@H]8OC8O[C@@H](C)[C@H](O)[C@@H](O)[C@H]8O)[C@@](C)(CO)C7CC[C@@]6(C)[C@]4(C)CC5)[C@H](O)[C@@H](O)[C@@H]3O)O[C@@H]2CO)[C@H](O)[C@H](O)[C@H]1O` (some centres undefined), the red/green cell ratio (normalised) was 0.98.
Consider `Nc1nc(Cl)nc2c1ncn2C1O[C@H](CO)[C@@H](O)[C@@H]1F` (some centres undefined), for which the red/green cell ratio (normalised) is 1.78.
For the molecule `Oc1ccc(Oc2cnc3ccc(Cl)cc3n2)cc1`, the red/green cell ratio (normalised) was 0.74.
Take `CC/C=C1C=C(/C=C/CO)C(=O)O/1`: the red/green cell ratio (normalised) is 1.01.
`CCC(=O)O[C@]1(C(=O)SCF)[C@H](C)CC2C3CC(F)C4=CC(=O)C=C[C@]4(C)C3(F)[C@@H](O)C[C@@]21C` (some centres undefined): the red/green cell ratio (normalised) was 1.04.
To `CC1=C2[C@](C)(C=CC1=O)C[C@H](O)[C@H]1[C@H](C)C(=O)O[C@]21C` belongs 1.06.
To `CC(=O)OCC1O[C@H](Sc2ccc(C)cc2)[C@@H]2[C@@H](OC(=O)N2C(C)=O)C1OC(C)=O` (some centres undefined) belongs 0.77; to `Cc1ccc(S[C@H]2OC(COCc3ccccc3)C(OC(=O)CCC(=O)O)[C@@H]3OC(=O)N[C@H]23)cc1` (some centres undefined), 0.99.
For the molecule `C=C[C@](C)(O)CC[C@@H]1[C@@]2(C)CCCC(C)(C)[C@@H]2CC[C@]1(C)O`, the red/green cell ratio (normalised) was 1.05.
To `CC(C)CCCC(C)[C@H]1CCC2C3C(=O)C=C4C[C@@H](O)CC[C@]4(C)C3CC[C@@]21C` (some centres undefined) belongs 0.98.
To `CC(C)[C@@H]1CC[C@]2(CO2)[C@@H]2C(=O)OCC(C(=O)O)=C[C@H]21` belongs 1.02; to `COC(=O)C1O[C@H](OCc2ccc(OC)cc2)[C@@H](OC(=O)c2ccccc2)[C@@H](OC(=O)c2ccccc2)C1O` (some centres undefined), 0.84; to `C=C1OC(=O)C23C1OC(CC(O)C2O)C3C` (centres undefined), 0.9.
To `COC(=O)c1cn(C2CC2)c2c(OC)c(F)c(F)cc2c1=O` belongs 0.9; to `COC(=O)C1O[C@H](OC)[C@@H](OCc2ccccc2)[C@@H](OCc2ccccc2)C1O` (some centres undefined), 1; to `CCCCCCCCCCCC[C@H](C(=O)O)[C@@H](C)C(=O)O`, 1.15.
As to `COc1c(N2CC[C@@H](CN)C2)c(F)cc2c(=O)c(C(=O)O)cn(CCc3ccccc3)c12`, the red/green cell ratio (normalised) was 1.14.
The figure for `O=C1N=NC(=O)N1c1ccccc1` is 0.86; for `CC(C)(C)Oc1c(F)c(F)nc(F)c1Cl` it is 0.97.
The figure for `COC(=O)c1ccc(C(CC(C)C)NC(C)=O)o1` (centres undefined) is 1.
To `COC(=O)[C@@]12Oc3ccc(-c4ccc5c(c4O)C(O)=C4C(=O)C[C@H](C)[C@H](O)[C@]4(C(=O)OC)O5)c(O)c3C(O)=C1C(=O)C[C@H](C)[C@@H]2O` belongs 1.15.
Take `CC(=O)OCC(=O)[C@@]1(O)CCC2C3C[C@H](C)C4=CC(=O)C=CC4(C)C3[C@@H](O)CC21C` (some centres undefined): the red/green cell ratio (normalised) was 1.09.
The figure for `O=C(Cc1ccncc1)c1ccc(F)cc1` is 1.16.
Consider `C[C@@H]1C[C@H](O)[C@@H](O)CO1`, for which the red/green cell ratio (normalised) was 0.94.
For the molecule `O=C(/C=C/c1ccccc1)O[C@H]1C[C@@H](O)[C@]2(O)C=CO[C@@H](O[C@@H]3O[C@H](CO)[C@@H](O)[C@H](O)[C@H]3O)C12` (some centres undefined), the red/green cell ratio (normalised) was 1.09.
In the case of `O=C(NCC[C@H](O)C(=O)O)OCc1ccccc1`, the red/green cell ratio (normalised) was 1.04.
With `COC(=O)CCC(C)[C@H]1CCC2C3C(C[C@H](O)[C@@]21C)[C@@]1(C)CC[C@@H](O)C[C@H]1C[C@H]3O` (some centres undefined), the red/green cell ratio (normalised) was 1.15.
To `COC(=O)C1O[C@H](OCc2ccccc2)[C@@H](OC(=O)c2ccccc2)[C@@H](OC(=O)c2ccccc2)C1O` (some centres undefined) belongs 1.02; to `NCCC[C@H](N)CC(=O)NC1CNC(=O)[C@H]([C@H]2C[C@H](O)N=C(N)N2)NC(=O)/C(=C/NC(N)=O)NC(=O)[C@H](CO)NC(=O)[C@H](CO)NC1=O` (some centres undefined), 0.82.
To `COC(=O)[C@@H](C)Oc1ccc(O)cc1` belongs 1.27.
